Data published in the supplement of paper PMC12645437, “Orthogonal IMiD-Degron Pairs Induce Selective Protein Degradation in Cells” (ACS Chemical Biology, 2025).
The full ranking holds about 8,300 sequences; the median of “log2 fold change of degron read counts, EGFP-low vs EGFP+ sorted cells (limma voom), compound-induced degradation” is about -1.1, and the highest 2% start at about 3.2. Many of the other results were omitted from the sample, so the highest values are more common in it than they were.

T1: CRBN, Q96SW2
T1 chain: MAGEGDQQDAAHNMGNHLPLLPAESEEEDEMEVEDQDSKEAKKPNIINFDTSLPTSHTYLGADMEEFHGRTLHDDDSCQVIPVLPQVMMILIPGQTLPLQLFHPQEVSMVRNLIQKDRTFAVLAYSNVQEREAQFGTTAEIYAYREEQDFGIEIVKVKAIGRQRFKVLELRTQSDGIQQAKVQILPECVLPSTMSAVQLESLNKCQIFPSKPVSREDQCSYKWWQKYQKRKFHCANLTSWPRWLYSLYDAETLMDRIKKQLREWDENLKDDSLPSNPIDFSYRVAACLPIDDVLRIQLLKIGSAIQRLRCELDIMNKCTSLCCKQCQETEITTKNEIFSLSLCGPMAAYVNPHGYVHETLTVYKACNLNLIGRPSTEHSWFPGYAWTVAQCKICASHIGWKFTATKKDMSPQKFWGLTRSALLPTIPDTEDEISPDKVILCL


Target: T1, CRBN, Q96SW2
Test: log2 fold change of degron read counts, EGFP-low vs EGFP+ sorted cells (limma voom), compound-induced degradation; higher = more compound-induced degradation of the degron-EGFP fusion; degrons are variants of IKZF1/3 zinc finger 2; compound dose not given here
Conditions: Jurkat, 18 h
Description: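 Pooled library of 8380 IKZF3 ZF2 degron mutants (positions 146-167 varied within the IKZF3 130-189 degron; only the varied core is printed, flanks not printed) fused to EGFP with IRES-mCherry, lentivirally expressed in Jurkat cells. mCherry+ cells were treated with one IMiD compound for 18 h (dose not stated) and FACS-sorted into EGFP-low and EGFP+ populations. Degron sequences were counted by NGS, and log2FC (EGFP-low vs EGFP+) was estimated by limma voom over 3 biological replicates.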

[1] = compound: compound 19 (5-tert-butyl-thalidomide)
[2] = compound: compound 22 (5-morpholino-thalidomide)
[3] = compound: compound 33 (diphenyl IMiD analogue)
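Further: pooled lentiviral library of zinc finger degron-EGFP fusions in mCherry-positive Jurkat cells, FACS-sorted after compound exposure, with degron abundance counted by next-generation sequencing.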

| Sequence | log2 fold change of degron read counts [1] | log2 fold change of degron read counts [2] | log2 fold change of degron read counts [3] | log2 fold change of degron read counts (compound: thalidomide) |
| --- | --- | --- | --- | --- |
| FRCDQCGAHFTQKGNLLRHIKL [46F_47R_49D_50Q_52G_53A_54H_55F_67L_, Q9UKT9] | -2.76 | -2.89 | -2.01 | -2.48 |
| FKCEICGAEFTQKGNLLRHIKL [46F_47K_49E_50I_52G_53A_54E_55F_67L_, Q9UKT9] | -0.284 | -2.59 | -3.54 | -0.121 |
| FCCNICGARFTQKGNLLRHIKL [46F_47C_49N_50I_52G_53A_54R_55F_67L_, Q9UKT9] | 1.4 | 1.76 | 0.552 | 1.57 |
| FECDICGAPFTQKGNLLRHIKL [46F_47E_49D_50I_52G_53A_54P_55F_67L_, Q9UKT9] | 1.27 | -1.62 | -0.0281 | 0.305 |
| FICDICGAPFTQKGNLLRHIKL [46F_47I_49D_50I_52G_53A_54P_55F_67L_, Q9UKT9] | 1.26 | 3.46 | 2.32 | 2.47 |
| FTCDICGAPFTQKGNLLRHIKL [46F_47T_49D_50I_52G_53A_54P_55F_67L_, Q9UKT9] | 2.1 | 2.86 | 1.41 | 1.93 |
| FACDICGAPFTQKGNLLRHIKL [46F_47A_49D_50I_52G_53A_54P_55F_67L_, Q9UKT9] | 3.46 | 1.66 | -0.501 | 0.383 |
| FNCDICGAPFTQKGNLLRHIKL [46F_47N_49D_50I_52G_53A_54P_55F_67L_, Q9UKT9] | 2.68 | 1.25 | -0.682 | -0.153 |
| FKCDICGAPFTQKGNLLRHIKL [46F_47K_49D_50I_52G_53A_54P_55F_67L_, Q9UKT9] | 1.21 | 0.288 | -1.35 | 1.02 |
| FGCDICGAPFTQKGNLLRHIKL [46F_47G_49D_50I_52G_53A_54P_55F_67L_, Q9UKT9] | 0.329 | -0.821 | -1.38 | -1.4 |
| FRCDICGAPFTQKGNLLRHIKL [46F_47R_49D_50I_52G_53A_54P_55F_67L_, Q9UKT9] | 3.17 | 3.53 | 3.32 | 3.52 |
| FLCDICGAPFTQKGNLLRHIKL [46F_47L_49D_50I_52G_53A_54P_55F_67L_, Q9UKT9] | 1.62 | 2.15 | 2.03 | 1.99 |
| FSCDICGAPFTQKGNLLRHIKL [46F_47S_49D_50I_52G_53A_54P_55F_67L_, Q9UKT9] | 2.36 | 1.62 | 0.275 | 0.668 |
| FDCDICGAPFTQKGNLLRHIKL [46F_47D_49D_50I_52G_53A_54P_55F_67L_, Q9UKT9] | 0.272 | -1.45 | -1.51 | -0.767 |
| FMCDICGAPFTQKGNLLRHIKL [46F_47M_49D_50I_52G_53A_54P_55F_67L_, Q9UKT9] | 2.71 | 3.25 | 3.03 | 1.89 |
| FSCDVCGAEFTQKGNLLRHIKL [46F_47S_49D_50V_52G_53A_54E_55F_67L_, Q9UKT9] | -0.733 | -1.36 | -1.13 | -1.96 |
| FNCNICGANFTQKGNLLRHIKL [46F_47N_49N_50I_52G_53A_54N_55F_67L_, Q9UKT9] | 0.662 | -0.0154 | -0.393 | -0.94 |
| FGCDQCGARFTQKGNLLRHIKL [46F_47G_49D_50Q_52G_53A_54R_55F_67L_, Q9UKT9] | -1.28 | -2.53 | -2.52 | -1.78 |
| FKCEICGRWFTQKGNLLRHIKL [46F_47K_49E_50I_52G_53R_54W_55F_67L_, Q9UKT9] | -2.8 | -3.25 | -3.01 | -2.58 |
| FWCNQCGRHFTQKGNLLRHIKL [46F_47W_49N_50Q_52G_53R_54H_55F_67L_, Q9UKT9] | -1.56 | -1.46 | -1.56 | -1.55 |
| FACPQCGAVFTQKGNLLRHIKL [46F_47A_49P_50Q_52G_53A_54V_55F_67L_, Q9UKT9] | 0.29 | -1.36 | -0.148 | -1.43 |
| FVCPICGHGFTQKGNLLRHIKL [46F_47V_49P_50I_52G_53H_54G_55F_67L_, Q9UKT9] | -2.33 | -2.2 | -1.88 | -0.905 |
| FLCEQCGAEFTQKGNLLRHIKL [46F_47L_49E_50Q_52G_53A_54E_55F_67L_, Q9UKT9] | -2.34 | -3.65 | -2.09 | -1.63 |
| FQCPQCGAYFTQKGNLLRHIKL [46F_47Q_49P_50Q_52G_53A_54Y_55F_67L_, Q9UKT9] | -1.88 | -1.45 | -0.995 | 1.25 |
| LMCPICGFVCTQKGNLLRHIKL [46L_47M_49P_50I_52G_53F_54V_55C_67L_, Q9UKT9] | -0.234 | 0.389 | 2.08 | 1.67 |
| LCCPICGFVCTQKGNLLRHIKL [46L_47C_49P_50I_52G_53F_54V_55C_67L_, Q9UKT9] | 1.01 | 1.57 | 2.59 | 2.1 |
| LTCPICGFVCTQKGNLLRHIKL [46L_47T_49P_50I_52G_53F_54V_55C_67L_, Q9UKT9] | 0.397 | 1.59 | 2.08 | 2.24 |
| LGCPICGFVCTQKGNLLRHIKL [46L_47G_49P_50I_52G_53F_54V_55C_67L_, Q9UKT9] | 3.04 | 1.82 | 1.33 | 0.747 |
| LYCPICGFVCTQKGNLLRHIKL [46L_47Y_49P_50I_52G_53F_54V_55C_67L_, Q9UKT9] | 3.29 | 3.49 | 2.29 | 1.2 |
| LQCPICGFVCTQKGNLLRHIKL [46L_47Q_49P_50I_52G_53F_54V_55C_67L_, Q9UKT9] | 0.325 | 2.16 | 1.88 | 3.76 |
